# Source: PubChem BioAssay
# VP16 counter – counter-screen for ROR gamma inhibitors: Gal4-VP16 reporter; Drosophila S2 Gal4-VP16 UAS-luciferase, luminescence, 20 h; Potency, µM (doses to about 53.6 µM), without a hit: at the highest dose activity, negative = inhibition, most hits filed as inhibitors; 310,000 tested, 3.5% active; AID 2546;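 note: Gal4-VP16 expression switched on by copper sulfate through the metallothionein promoter; potency is the fitted concentration of half-maximal effect; nearly all actives have a fitted effect of over 50% in size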
# DT40 TDP1 CPT – growth inhibition of DT40 Tdp1-/-;hTDP1 cells with camptothecin (screen for TDP1 inhibitors) | chicken DT40 Tdp1-/-;hTDP1 cells + 20 nM CPT, ATP luminescence, 48 h | Potency, µM (titrated, usually from 46.2 µM), without a hit: at the top dose activity change, negative = growth inhibition, hits mostly inhibitors | 420,000 tested, 12% active; note: potency is the fitted concentration of half-maximal effect; nearly all actives have a fitted effect of over 55% in size
#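 Chicken DT40 Tdp1-/- cells stably complemented with human TDP1 were seeded at 400 cells/well in medium containing 20 nM camptothecin, exposed to pin-transferred compounds, and grown at 37 °C for at least 48 hr. Viability was read as ATP luminescence.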
# RORgamma inh – ROR gamma (mouse) transcription inhibition; P51450; Drosophila S2 Gal4-RORgamma UAS-luciferase reporter, 20 h; Potency, µM (highest dose often 53.6 µM), for the others: at the highest dose activity change, negative = inhibition, actives largely listed as inhibitors; 310,000 tested, 5.4% active; note: potency is the fitted concentration of half-maximal effect; nearly all actives have a fitted effect of over 60% in size
# Target sequence (P51450 whole entry, looked up, the tested form may be a part): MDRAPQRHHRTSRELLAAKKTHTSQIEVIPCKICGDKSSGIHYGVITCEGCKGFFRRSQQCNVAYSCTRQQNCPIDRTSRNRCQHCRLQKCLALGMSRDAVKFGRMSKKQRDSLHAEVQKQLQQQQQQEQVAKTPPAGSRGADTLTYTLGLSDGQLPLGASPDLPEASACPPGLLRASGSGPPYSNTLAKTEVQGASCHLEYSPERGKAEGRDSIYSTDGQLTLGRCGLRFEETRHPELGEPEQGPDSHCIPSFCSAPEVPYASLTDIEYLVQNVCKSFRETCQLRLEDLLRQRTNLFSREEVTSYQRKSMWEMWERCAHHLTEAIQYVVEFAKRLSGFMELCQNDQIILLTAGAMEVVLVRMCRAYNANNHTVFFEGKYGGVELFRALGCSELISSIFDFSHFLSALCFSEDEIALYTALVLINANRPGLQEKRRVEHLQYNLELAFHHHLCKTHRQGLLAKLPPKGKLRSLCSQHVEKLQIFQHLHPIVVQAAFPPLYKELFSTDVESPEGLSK
#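 Schneider cells (Drosophila), stable Gal4 DBD–ROR gamma + UAS-luc; 1 hr cmpd preincubation; Cu2+ induction 700 uM final; 20 hr ambient; luminescence.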
# IL-1B inflam inh – inhibitors of inflammasome signaling (IL-1 beta secretion); activity change, % at 57.5 µM; AID 743279; THP-1 LPS/ATP IL-1B secretion, AlphaLISA, 16 h; hits give low values; 360,000 tested, 4.7% active; in the data active = activity change below about -50%; inconclusive = mostly about -30% to -49%
#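 Secreted IL-1B measured by AlphaLISA bead assay after 16 h compound exposure of THP-1 cells; compounds (final up to 57.5 uM) added 1 h before LPS (250 ng/mL) and ATP (1.25 mM) stimulation; lower signal means less secretion.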
# LDHA inh – inhibitors of human lactate dehydrogenase A | purified LDHA, NADH/diaphorase-resazurin fluorescence; hits give low values | activity change, % (values are at about 110 or 230 µM) | 480,000 tested, 0.15% active | P00338; in the data active = activity change below about -30%; inconclusive = mostly about -25% to -30%;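 note: plate controls were DMSO wells for no effect and wells without enzyme for full effect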
#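 LDH5 2 nM; NADH 0.06 mM, pyruvate 0.2 mM; 200 mM Tris pH 7.4, EDTA, Tween-20; 5 min RT. Detection: diaphorase 0.133 mg/mL + resazurin 37 µM, fluorescence ex540/em590 at 0 and 20 min; normalized to enzyme-free and DMSO wells.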
# TDP1 cell noCPT – qHTS for Inhibitors of human tyrosyl-DNA phosphodiesterase 1 (TDP1): qHTS in cells in absence of CPT; AID 686978, 2013; Potency, µM (doses to about 46.2 µM), inactives show at the top dose activity change, negative = growth inhibition, usual class: inhibitors; 420,000 tested, 15% active; DT40 Tdp1-/- hTDP1 cells, no CPT, ATP luminescence, 48 h; note: potency is the fitted concentration of half-maximal effect; nearly all actives have a fitted effect of over 55% in size
#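 Growth kinetics read by CellTiter-Glo luminescence after ≥48 hr at 37 °C. Cells: DT40 Tdp1-/- stably carrying human TDP1, 400 per well, compound exposure in the absence of CPT (DMSO vehicle).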
# * hit, by the source's call; ? = inconclusive; . = not tested or not shown; [ ] = another dose, or the depositor's remark. This is a sample that favours compounds with a hit; in the whole collection about 18% have one here. Unless noted, calls come from the whole dose curve; as a rule, active = well fitted curve in the direction sought with a large enough effect; inconclusive = small, poorly fitted or top-dose-only effect, or another doubt; inactive = no such curve, though single readings can be large; an effect the other way counts as inactive or inconclusive. Unless noted, % is set by controls: 0 for no effect and ±100 for the full control effect.
SMILES,VP16 counter,DT40 TDP1 CPT,RORgamma inh,IL-1B inflam inh,LDHA inh,TDP1 cell noCPT
CC1=C(C(=O)N2CCCCCC2)CC(CC(=O)NCCCCc2ccccc2)C(=O)N1CCC1=CCCCC1 (stereo not drawn),.,23µM*,.,-67*,7,18µM*
O=S(=O)(Nc1ccccc1)c1ccc(Oc2ncc(C(F)(F)F)cc2Cl)cc1,?,15µM*,?,34,-1,?
Cc1ccc(NC(=O)COc2cccnc2[N+](=O)[O-])cc1S(=O)(=O)N1CCCCC1,?,13µM*,22%,-6,0,21µM*
CCC(=O)NCCSCc1cccs1,.,.,.,.,-15,.
CNC(=O)COC(=O)c1ccccc1C(=O)c1ccc(Cl)c([N+](=O)[O-])c1,-27%,?,-36%,-107*,-2,?
CC1Cc2ccccc2N1C(=S)NC(=O)c1cccc(Br)c1 (stereo not drawn),0.79µM*,21µM*,1.1µM*,22,-2,15µM*
S=C(c1ccc(OCc2ccccc2)cc1)N1CCCC1,?,18µM*,?,-5,-1,?
O=C(COc1ccc(-c2ccccc2)cc1Cl)c1ccc[nH]1,.,.,.,.,6,.
Cc1cc2c(cn1)C(CCC#N)(CCC#N)c1ccccc1-2,0%,-25%,-28%,14,0,-21%
O=C1NC(=S)S/C1=C\c1cccc([N+](=O)[O-])c1,.,?,.,22,-19,13µM*
Cc1ccc(CNC(=O)Cc2ccc(-c3ccccc3)cc2)cc1,-5%,1µM*,-23%,74,-3,0.58µM*
Cc1ccc(S(=O)(=O)N2CCN(c3nc(-c4ccc(C)s4)nc4ccccc34)CC2)cc1,.,-30%,.,.,-4,?
CSc1ncc(C(=O)Nc2ccc(C)c(Cl)c2)c(-c2ccccc2)n1,.,23µM*,.,.,-10,?
O=C(CSc1nnc(Cc2cccs2)n1C1CC1)c1c[nH]c(C(=O)N2CCCC2)c1,.,.,.,.,2,.
CCCn1nnc(NC(=O)c2ccc(-c3ccccc3)cc2)n1,28%,-26%,-2%,-17,-7,?
CCOCCCNC(=O)CCC(=O)NNc1nc2ccccc2c2nc(-c3ccccc3)nn12,-3%,?,37%,30,-6,12µM*
CC1CN(C(=O)c2ccccc2OCc2ccc(Cl)cc2Cl)CC(C)O1 (stereo not drawn),.,16µM*,.,-3,-2,3.7µM*
Cc1ccc2cc(C#N)c(SCC(=O)N3CCCc4ccccc43)nc2c1C,-2%,21µM*,-29%,34,-6,8.2µM*
c1ccc2c(N3CCCCCC3)nc(-c3ccncc3)nc2c1,-6%,?,-39%,?,-4,23µM*
Fc1ccc(OCc2nnc(-c3ccccc3)o2)cc1,.,.,.,.,3,.
CN(C)c1ccc(-c2nc(N(C)C)c3ccccc3n2)cc1,-5%,?,-25%,.,.,23µM*
C[C@@H]1C[C@H](OC(=O)c2ccccc2O)CC(C)(C)C1,7%[17 µM],.,14%[16.9 µM],.,.,.
CC(C)(C)c1cc(N)c(O)c(Br)c1,.,.,.,.,17,.
CC(C)NC(=S)NCCc1ccc(Cl)cc1Cl,.,.,.,.,2,.
Cc1cccc(NC(=O)OCc2ccccc2)c1,.,.,.,.,-6,.
SMILES,VP16 counter,DT40 TDP1 CPT,RORgamma inh,IL-1B inflam inh,LDHA inh,TDP1 cell noCPT
O=c1c2ccccc2cnn1Cc1n[nH]c(=S)n1-c1ccccc1,-1%,9%,?,-2,-1,-16%
Cc1c(C)n(CCCN2CCOCC2)c2ncn3nc(COc4ccc(Cl)cc4)nc3c12,.,.,.,.,5,.
Cc1ccc(C(CNc2oc(CC(C)C)nc2C#N)N2CCOCC2)cc1 (stereo not drawn),.,.,.,.,4,.
Cc1ccc(Nc2nc(C)c(CCC(C)C)c(=O)[nH]2)cc1,6%,?,26%,-13,-9,18µM*
Cc1ccc(-c2ccccc2)c(Oc2ccc(C#N)c(C#N)c2)c1,.,.,.,.,14,.
COc1cc(NC(=O)c2cc(C3CC3)nc3c2c(C)nn3-c2ccc(C)cc2)cc(OC)c1,.,?,.,.,-8,6.5µM*
O=C(C1=C[C@@H](C2CC2)C[C@@H](OCCCCO)O1)N1CCN(Cc2ccc3c(c2)OCO3)CC1,-21%,-18%,17%,-24,-1,?
CCC(C)(C)NC(=O)/C=C/c1ccc(OC)c(S(=O)(=O)N2CCOCC2)c1,-10%,-24%,22%,0,-2,?
NNc1nc(N)c2c(n1)-c1ccccc1CC21CCCC1,?,10µM*,18µM*,-9,-5,16µM*
C[C@]12c3[nH]c4ccc(Cl)cc4c3CCN1C(=O)[C@@H](CC(=O)NCC13CC4CC(CC(C4)C1)C3)C[C@@H]2C(=O)N1CCOCC1,.,10µM*,.,?,3,13µM*
CCC1OC23CCCCC2C(C#N)(C(=N)O3)C1(C#N)C#N (stereo not drawn),-7%,?,3%,-5,5,13µM*
CC(=O)Nc1nc2ccccc2n1Cc1ccccc1Cl,2.2µM*,21µM*,0.89µM*,-56*,-9,8.2µM*
CCOC(=O)C1CCN(Cc2cc(=O)n3c(-c4ccccc4)csc3n2)CC1,-2%,13%,6%,4,-6,-2%
O=C(Nc1ccc(-c2nc3ccccc3o2)cc1)c1ccc(N2CCOCC2)c([N+](=O)[O-])c1,10µM*,7.3µM*,?,-16,-2,4.6µM*
CC(C)C(C(=O)Nc1ccc(NC(N)=O)cc1)c1ccc(Cl)cc1 (stereo not drawn),.,.,.,.,-2,.
CCC(C)[C@H](NC(=O)[C@@H]1Cc2c([nH]c3ccccc23)C2c3ccccc3C(=O)N21)C(=O)NCC1CCCO1 (stereo partly drawn),-7%,?,33%,-20,-3,16µM*
